High-throughput results from PubChem.
Rev-erbA mod: Rev-erb alpha (human) modulation; P20393; Rev-erbα–FITC-DNA binding, fluorescence polarization, 90 min; activity, % at 10 µM; 0.79% of 370,000 active; AID 1259318;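 active = activity above about 14%, limit read from the data; passing the limit was not always enough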;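 note: 0% = DMSO wells with 35 nM protein and 100% = DMSO wells with 750 nM protein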
ssDAF-12 act: activates DAF-12 receptor from parasite S. stercoralis | AID 652126 | 1% of 370,000 active | activation, % at 6.8 µM | HEK293 ssDAF-12/GRIP1 lit1-tk-luc reporter, luminescence; % of 3 µM dafachronic acid response;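 active = activation above the mean over all tested compounds plus 3 SD, cut at about 0.9% in these data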;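 note: 0% = DMSO-only wells and 100% = 3 µM delta7-dafachronic acid wells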
DAX1 inh-1: NR0B1 (DAX1) inhibition; inhibition, % at 6.75 µM; AID 504766; 0.99% of 340,000 active; P51843; HEK293 Gal4-DAX1 luciferase reporter, luminescence;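 active = inhibition above the mean over all tested compounds plus 3 SD, cut at about 4.2% in these data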;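 note: 0% = DAX1-transfected cells with DMSO and 100% = empty-vector control cells with DMSO; inhibition shows as a rise in luminescence from relieved DAX1 repression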
Target sequence (P51843 207-470 limits assumed): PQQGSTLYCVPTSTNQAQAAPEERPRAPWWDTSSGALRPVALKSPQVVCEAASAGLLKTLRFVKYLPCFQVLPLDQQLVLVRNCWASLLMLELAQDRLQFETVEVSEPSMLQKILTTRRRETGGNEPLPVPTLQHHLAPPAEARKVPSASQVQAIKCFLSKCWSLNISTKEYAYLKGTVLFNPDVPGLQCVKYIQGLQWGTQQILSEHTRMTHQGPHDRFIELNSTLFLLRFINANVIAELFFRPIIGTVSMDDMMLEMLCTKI
hgDAF-12 ag: activates the H. glycines DAF-12 receptor ligand-binding domain; HEK293 GAL4-hgDAF12 UAS-luciferase reporter, agonist luminescence; normalized to butyrate control; activation, % at 6.8 µM; 1.8% of 370,000 active;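 active = activation above a cutoff set at the mean of all screened compounds plus 3 SD, cut at about 10% in these data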;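 note: 0% = DMSO wells and 100% = sodium butyrate wells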
hcDAF12 agonist: H. contortus DAF-12 activation, primary screen; 1.4% of 370,000 active; activation, % at 6.8 µM; HEK293 hcDAF-12 lit1-tk-luc reporter, luminescence; 0% DMSO, 100% Δ7-dafachronic acid;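 active = activation above the mean of all tested compounds plus 3 SD, cut at about 5.5% in these data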;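 note: 100% = response to 3 µM Δ7-dafachronic acid high control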
DAX1 inh-2: DAX1 (NR0B1) inhibition, primary screen | HEK293T StAR-luciferase reporter, SF-1/DAX-1 repression relief | 1.1% of 370,000 active | inhibition, % at 6.8 µM;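 active = inhibition above the mean over all tested compounds plus 3 SD, cut at about 3.6% in these data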;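 note: 0% = DAX-1 cells with DMSO and 100% = cells lacking DAX-1 with DMSO; higher inhibition means more luminescence from relief of DAX-1 repression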
LXR ag: counter-screen for hcDAF-12 agonists: agonists of human LXR-beta | HEK293 Gal4-LXR tk-luc reporter, luminescence, 24 h; normalized: DMSO 0%, positive control 100% | 3,400 tested, under 10 active | activation, % at 6.8 µM | shares compounds with hcDAF12 agonist;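 active = mean percent activation of the reporter above a cutoff set as the average over tested compounds plus their standard deviation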
Target sequence (P55055 whole entry, looked up, the tested form may be a part): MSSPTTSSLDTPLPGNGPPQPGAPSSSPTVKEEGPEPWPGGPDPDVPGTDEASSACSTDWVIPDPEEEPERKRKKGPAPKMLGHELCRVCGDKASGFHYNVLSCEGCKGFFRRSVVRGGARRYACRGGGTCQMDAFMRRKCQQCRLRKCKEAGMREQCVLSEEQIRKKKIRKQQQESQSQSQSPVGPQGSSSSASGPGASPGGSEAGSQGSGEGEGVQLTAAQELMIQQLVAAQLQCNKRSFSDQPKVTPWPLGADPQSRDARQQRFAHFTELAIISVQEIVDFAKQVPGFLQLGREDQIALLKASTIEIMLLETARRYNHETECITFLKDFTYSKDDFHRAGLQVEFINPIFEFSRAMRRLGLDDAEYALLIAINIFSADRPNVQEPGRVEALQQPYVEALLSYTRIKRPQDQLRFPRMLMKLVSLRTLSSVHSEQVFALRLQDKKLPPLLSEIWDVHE
hcDAF12 conf: confirmation of H. contortus DAF-12 agonists | shares compounds with hcDAF12 agonist | activation, % at 6.8 µM | HEK293 hcDAF-12 lit1-tk-luc reporter, luminescence; % of Δ7-dafachronic acid response | 61% of 3,400 active | AID 743032;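 active = mean activation across triplicate tests above the threshold derived from the earlier primary screen, cut at about 5.5% in these data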;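 note: 0% = DMSO only wells and 100% = 3 µM Δ7-dafachronic acid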
hgDAF12 conf: confirmation of H. glycines DAF-12 agonists. shares compounds with hgDAF-12 ag. HEK293 GAL4-hgDAF12 luciferase reporter, agonist mode; percent of butyrate response. activation, % at 6.8 µM. 80% of 3,300 active;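 active = mean activation over triplicate wells above the hit cutoff derived from the earlier primary screen, cut at about 11% in these data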;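 note: 0% = DMSO low control and 100% = 2 mM sodium butyrate high control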
LXRb DAF12 ctr: activates human LXR-beta, counter-screen for DAF-12 agonists | shares compounds with hgDAF-12 ag | AID 743051 | 3,300 tested, under 10 active | activation, % at 6.8 µM | HEK293 Gal4-LXR luciferase reporter, 24 h;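 active = mean activation of the triplicate above a set limit carried over from the primary screen, none filed active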
* = called active by the depositor; x = no result shown. Shown are actives, neighbours in structure and some others; about 4.8% of the full set was active somewhere.

SMILES	Rev-erbA mod	ssDAF-12 act	DAX1 inh-1	hgDAF-12 ag	hcDAF12 agonist	DAX1 inh-2	LXR ag	hcDAF12 conf	hgDAF12 conf	LXRb DAF12 ctr
Cc1ccc(S(=O)(=O)NC[C@H]2CN(S(=O)(=O)c3ccc(C)cc3)[C@@H](Cc3ccccc3)CO2)cc1	7.6	-2.0	x	-1.3	0.2	x	x	x	x	x
C[C@H]1C2CC(OC(=O)Nc3ccc(C#N)cc3)C(C2)[C@H]2CCCCN21 (stereo not given in full)	8.4	-0.5	x	0.5	-1.1	-0.5	x	x	x	x
CC(C)c1ccc(NC(=O)c2snc3ccc(Cl)cc23)cc1	-2.8	2.7*	2.8	19.7*	11.4*	3.8*	1.4	12.1*	16.8*	0.8
O=C(Nc1ccccc1)OCCN1C(=O)CCC12CCC(c1ccccc1)CC2 (stereo not given)	-0.5	-1.4	x	2.5	-2.9	-0.3	x	x	x	x
O=CN1CCN(C(=O)C2CCN(c3ncnc4c3sc3cccc(F)c34)CC2)CC1	4.9	-1.1	x	2.3	-1.2	-2.4	x	x	x	x
Cc1ccc(-n2c(SCC(=O)c3ccc(F)cc3)nnc2-c2cccnc2)cc1	4.0	-1.9	x	-3.6	-1.3	-0.7	x	x	x	x
C/C(=N/NC(=O)c1cccs1)c1c(C)[nH]n(-c2nc3ccccc3s2)c1=O	6.3	0.0	-2.8	16.9*	7.7*	4.0*	0.9	4.6	8.6	0.4
Cc1c(C(=N)C(C#N)C#N)c(=N)oc2c1ccc1ccccc12	5.2	0.8	-0.1	2.9	8.2*	0.1	-0.1	8.1*	x	x
Cc1ccc(-c2cc(-c3cccs3)[nH]n2)c(O)c1	0.2	2.3*	3.3	19.1*	18.9*	4.3*	1.7	12.5*	20.9*	1.0
CC(=Nc1ccccc1)c1sc2ccccc2c1O	12.9	2.1*	3.4	16.8*	19.7*	2.3	1.8	10.6*	26.3*	1.6
C(=C\c1nc2ccccc2[nH]1)/c1ccccc1	1.4	0.7	-4.1	14.4*	7.2*	1.9	1.7	8.1*	17.5*	0.8
Cc1ccc(C(=O)N2N=C(c3ccc(Br)cc3)CC2c2ccccc2O)cc1 (stereo not given)	3.1	-0.3	1.0	0.7	0.3	0.0	x	x	x	x
Nc1ccc2cc3[nH]c4cc(N)ccc4c3nc2c1	1.8	3.0*	-0.9	35.1*	19.5*	-2.2	3.5*	14.5*	20.5*	1.3
Cc1ccc(C(=O)N(C)[C@H]2C[C@H]3c4[nH]c5c(-c6ccc7c(c6)OCO7)cccc5c4CCN3C[C@H]2[C@H](C)O)cc1	8.6	-0.9	x	0.6	-0.6	-0.3	x	x	x	x
COc1ccc(C(=O)O/N=C(\N)c2ccccn2)c(OC)c1	6.6	-0.5	-1.0	5.6	4.8	2.1	x	x	x	x
Cc1ccc(/C(=N/Nc2ncnc3ccccc23)C(=O)O)cc1	6.3	1.9*	2.8	18.3*	16.8*	3.7*	0.4	6.3*	12.3*	0.5
O=C(Nc1nc2ccccc2[nH]1)c1ccccc1	-0.5	1.4*	-0.9	13.6*	13.1*	2.2	1.3	13.6*	14.1*	0.9
COc1ccccc1NCc1nc2ccccc2n1C	14.8	1.3*	x	15.7*	10.7*	x	0.8	8.7*	17.5*	0.7
C/C(=N\NC(=O)c1nn(C)c(C)c1Br)c1ccc(NC(=O)c2ccccc2F)cc1	-9.2	0.5	4.4*	13.9*	7.2*	4.2*	0.1	-0.3	1.8	0.0
O=C(N/N=C/c1ccc(Br)s1)c1ccccn1	1.4	0.6	2.1	14.3*	8.2*	4.5*	0.8	3.5	13.5*	0.8
O=C(/C=C/c1ccco1)Nc1ccc2c(c1)OCCO2	-5.4	0.2	-0.1	15.6*	7.5*	4.4*	1.3	8.9*	18.3*	1.1
Cc1ccc2nc3sc(C(=O)NCc4ccco4)c(N)c3cc2c1	0.6	0.7	-1.3	13.3*	8.1*	4.3*	1.3	3.5	20.5*	1.1
CCc1ccc(-c2cc(C(=O)O)c3ccccc3n2)s1	-5.4	1.1*	-1.0	17.2*	11.4*	2.4	0.7	9.1*	13.9*	0.6
Cc1ccc(-c2cc(-c3nnc(SCC(=O)N4c5ccccc5Sc5ccc(Cl)cc54)n3N)[nH]n2)cc1	1.2	-2.0	x	5.9	-0.3	0.8	x	x	x	x
Cc1cc(C(=O)Nc2ccccc2)c2ccccc2n1	-0.2	-1.7	0.3	-0.4	0.8	-0.4	x	x	x	x
SMILES	Rev-erbA mod	ssDAF-12 act	DAX1 inh-1	hgDAF-12 ag	hcDAF12 agonist	DAX1 inh-2	LXR ag	hcDAF12 conf	hgDAF12 conf	LXRb DAF12 ctr
O=C(CCS(=O)(=O)c1ccccc1)Nc1ccc(-c2nc3ccccc3s2)c(O)c1	8.5	-0.4	1.6	8.9	0.7	2.0	x	x	x	x
CC(=O)c1cc2c(C)c(C(=O)c3ccccc3)oc2cc1O	1.1	1.7*	1.4	26.4*	7.5*	4.0*	1.8	5.8*	21.1*	1.1
COc1cc2c(=O)[nH]c3cc([N+](=O)[O-])ccc3c2cc1[N+](=O)[O-]	-21.8	-1.3	-0.3	-1.5	-2.6	-5.9	x	x	x	x
C/C(=N\Nc1ccc(C(=O)O)cc1)c1ccc(Cl)s1	3.8	1.1*	-0.6	16.2*	8.2*	3.0	1.4	11.0*	20.3*	0.9
COc1ccc(S[C@]2(C(=O)N(C)C)CC(=O)N(C(=O)c3ccccc3)[C@@H]2c2ccc(OC)cc2)cc1	0.2	-1.0	x	-2.7	-1.0	-1.9	x	x	x	x
CCN(CCn1cccn1)C(=O)c1cc(COc2cc(C)ccc2C)on1	0.0	1.7*	2.4	14.3*	7.5*	3.5	1.1	4.6	12.2*	0.3
CCOC(=O)c1sc2nc(N3CCOCC3)c3c(c2c1N)CC(C(C)C)OC3 (stereo not given)	17.7	-1.0	0.8	-2.1	0.0	0.2	x	x	x	x
CC(C)C[C@@H]1COc2cccc(N3CCCC3)c2S(=O)(=O)N1	-5.8	-0.9	x	-4.3	-1.3	0.1	x	x	x	x
NC(=O)C1CCN(c2ncc(Br)s2)CC1	-4.7	-1.3	x	0.9	0.8	x	x	x	x	x
COc1cc(Cl)ccc1OCc1cc(C(=O)N2CCCCCC2)no1	5.5	-0.4	1.0	2.8	1.3	0.2	x	x	x	x
Cc1cc(Cl)c2oc(C(=O)N3CCOCC3)c(C)c2c1	-2.9	-0.4	2.6	7.1	4.1	1.1	x	x	x	x
O=c1c(-c2ccccc2)nc2ccccc2n1C(c1ccccn1)c1nc2ccccc2[nH]1 (stereo not given)	-1.1	-0.9	x	0.3	-0.6	1.9	x	x	x	x
O[N+]1=CC=CCC1=S.On1ccccc1=S.[Zn]	-2.2	x	x	x	x	x	x	x	x	x
O=C(Cn1cnc2ccccc2c1=O)N1CCCCC1	-2.4	-1.4	x	6.8	5.5	-0.1	x	x	x	x
